Among the data in PubChem BioAssay AID1814 (Broad Institute, 2009) are activity score values, retold here.

The campaign covered roughly 300,000 compounds. About 22,000 (7.3%) were called active. Not shown: some 2% with an inconclusive outcome. Many of the other results were omitted from the sample, so actives are more common in it than they were. Values without a mark were called inactive. Rule as the data show it: active = activity score below about -60%; inconclusive = mostly about -28% to -61%; inactive = positive scores.

This assay can be described thus: Activators via SNCA 5'UTR binding, MLPCN (AID 1814). The note with it: alpha-synuclein 5'UTR reporter, activators screen; active compounds read low; tested at 7.5 µM.
Consider `CCCCCn1c(=O)c(C(=O)OCC)c(Cl)c2ccccc21`, for which the activity score is 92.6%.

Take `CC1Cc2ccccc2N1C(=O)CSc1nc2ccccc2o1` (stereo not given): the activity score was -87.9% (active).

Turning to `Cc1c(NC(=O)c2cc(-c3ccc(Cl)s3)nc3ccccc23)c(=O)n(-c2ccccc2)n1C`, the activity score is -105% (active).

Consider `CCC(C)NC(=O)CCCc1ccccc1` (stereo not given), for which the activity score is -63.7% (active).

`Cc1cc(OCc2cc(C(=O)NCc3cc(C(C)C)no3)no2)cc(C)c1Cl`: the activity score was -135% (active).

Turning to `Clc1ccc(-c2cc(-c3ccccn3)on2)c(Cl)c1`, the activity score was 108%.

On to `O=c1oc2ccccc2cc1-c1csc(Nc2ccc(O)cc2)n1`, for which the activity score was -171% (active).

With `CC(C)(C)C(=O)c1cnc(Nc2ccccc2)s1`, the activity score was -123% (active).

For `CNC(=O)/C(C#N)=C/c1c(F)cccc1Cl`, the activity score was -73.3% (active).

`CCc1ccc2c(c1)C1(NN=C(c3ccccc3)S1)C(=O)N2` (stereo not given): the activity score is 71.7%.

Regarding `Cn1c(Nc2cccc(Cl)c2)nc2ccccc21`, the activity score is -63.6% (active).

Turning to `CC(C)(C)c1ccc(C(=O)CSc2ncn[nH]2)cc1`, the activity score was -158% (active).

With `COC(=O)c1ccc(NC(=O)c2ccco2)cc1`, the activity score is -107% (active).

For `Nc1c(C(=O)Nc2ccc3c(c2)OCCO3)nnn1Cc1ccccc1`, the activity score was -194% (active).

Regarding `COc1ccc(-c2nnc(SC(C)C#N)o2)cc1` (stereo not given), the activity score is -98.3% (active).

Take `O=C(c1cnn2ccccc12)N1CCc2ccccc21`: the activity score was -123% (active).

Turning to `N#CC1=C(N)Oc2cc(O)ccc2C1C1CCCCC1` (stereo not given), the activity score was -65.6% (active).

Consider `c1ccc(Nc2nc(-c3ccncc3)cs2)nc1`, for which the activity score was -108% (active).

As to `CN1CCN(c2ccc(NC(=O)c3ccc4c(c3)OCCO4)cc2Cl)CC1`, the activity score was -66.8% (active).

Consider `CCOC(=O)c1c(C)nc(-c2ccccc2)nc1NC(=O)C(C)C`, for which the activity score was -83.8% (active).

Regarding `COc1ccc2[nH]cc(CCN3C(=O)c4ccc(C(=O)O)cc4C3=O)c2c1`, the activity score was -169% (active).

In the case of `CN1C(=O)/C(=C/C=C2\SCCN2C)OC1=S`, the activity score is -169% (active).

Consider `Cc1ccc(SCC(=O)c2cc(C)c(OC(=S)N(C)C)c(C)c2)cc1`, for which the activity score was -155% (active).

`O=C(c1cc(-c2ccc(Cl)cc2)on1)N1CCN(c2ccccc2)CC1`: the activity score was -113% (active).

On to `COc1ccc(Nc2nc(-c3ccccc3)cs2)cc1`, for which the activity score was -137% (active).

`CCOC(=O)c1c(NC(=O)c2ccc(Br)o2)sc2c1CCCC2`: the activity score was -64.9% (active).

On to `Cc1ccc(-c2cc(=O)c3ccc(F)cc3[nH]2)cc1`, for which the activity score is -68.9% (active).

With `Cc1ccc(C(=O)Cc2nnc(C)s2)cc1`, the activity score is -98.4% (active).

`COc1ccccc1-c1nnc(NC(=O)c2ccc3ncsc3c2)o1`: the activity score was -132% (active).

`CC[C@H]1CN2CCc3cc(OC)c(OC)cc3[C@@H]2C[C@@H]1C[C@H]1NCCc2cc(OC)c(OC)cc21`: the activity score is 109%.

Consider `Cc1nc2ccccc2cc1OCc1ccc(F)cc1`, for which the activity score is -71.1% (active).

For the molecule `Cc1c(C(=O)Nc2ccccc2)sc2nc3n(c(=O)c12)CCCCC3`, the activity score is -136% (active).

Take `Cn1nnnc1SCC(=O)Nc1nc2ccccc2s1`: the activity score was -151% (active).

`COc1cccc(/C(C)=N/Nc2ncc(Cl)cc2Cl)c1`: the activity score is -119% (active).

As for `CC12CCC(C(=O)N(NC(=O)c3ccccc3O)C1=O)C2(C)C` (stereo not given), the activity score is 67.6%.

Regarding `Cc1ccc(SCCSc2ncccn2)cc1`, the activity score was -110% (active).

For `COc1ccc(NC(=O)c2c(C)oc3c2CCCC3)cc1`, the activity score is -64.6% (active).

As for `O=C1CCCc2c1[nH]c1ccc(Br)cc21`, the activity score is 89%.

Regarding `O=C(CN1C(=O)C2C3C=CC(C3)C2C1=O)Nc1nc(-c2ccccn2)cs1` (stereo not given), the activity score is 82.4%.

On to `CCOC(=O)c1nn(-c2cccc(C)c2)cc1C(=O)c1ccccc1`, for which the activity score is -90.5% (active).

As to `O=C(Nc1cccc2ccccc12)c1onc2c1CCCC2`, the activity score is -204% (active).

On to `Cc1ccc(-n2ncc3c2ncn2nc(-c4ccco4)nc32)c(C)c1`, for which the activity score is -88.8% (active).

With `Cc1nc2sc(C(=O)c3ccccc3)c(N)c2c2c1CCCC2`, the activity score was -156% (active).

Turning to `CCC(=O)Oc1cccc(C(=O)Nc2ccc(-c3nnc(-c4ccco4)o3)cc2)c1`, the activity score is -227% (active).

As for `O=C(Nc1ncc([N+](=O)[O-])s1)C1COc2ccccc2O1` (stereo not given), the activity score was -93.3% (active).

In the case of `CC(=O)NNC(=O)c1csc(Cc2c(Cl)sc3ccc(Cl)cc23)n1`, the activity score was 67.1%.

On to `O=C(CSc1nc2ccccc2[nH]1)c1cccs1`, for which the activity score is -160% (active).

As to `CC(=O)c1cccc(NC(=O)Nc2ccc(C)cc2)c1`, the activity score was -144% (active).

For `Cc1cc(C(=O)NNC(=S)Nc2ccccc2C)cs1`, the activity score was -135% (active).

Consider `CCN(CC)S(=O)(=O)c1ccc(-c2cn3ccc(C)cc3n2)cc1`, for which the activity score is -169% (active).

`Cc1cccc(-n2c(C)cc(/C=N\NC(=O)c3cccs3)c2C)c1`: the activity score is -62.2% (active).

Turning to `CC(=O)N1CCC(C(=O)Nc2nc(-c3ccccc3)ns2)CC1`, the activity score is -82.9% (active).

For the molecule `COc1ccc(Nc2ncnc3sc(C)cc23)cc1`, the activity score was -159% (active).

With `COc1ccc2nc(SCc3ccccc3)nc(C)c2c1`, the activity score was -70.7% (active).

Regarding `Cc1ccc(OCc2nc3ccccc3n2C)cc1`, the activity score was -109% (active).

In the case of `Cc1nn(C)cc1CNC(=O)Nc1ccc(Cl)cc1`, the activity score was -69.4% (active).

For `Cc1nn(-c2ccccc2)c(Cl)c1/C=C/C(=O)c1ccc(O)cc1`, the activity score is -125% (active).

For the molecule `COc1ccc(C(=O)Nc2cc(C)c(NC(=O)c3ccccc3OC)cn2)cc1`, the activity score is -115% (active).

Take `Nc1nc(-c2sc3nc4c(cc3c2N)CCCC4)nc(N2CCOCC2)n1`: the activity score was -113% (active).

As to `CC(C)n1c(=O)[nH]c2cc(C(=O)Nc3ccccc3)ccc21`, the activity score was -119% (active).

As for `CN1CCN(C2Cc3ccc(Cl)cc3Sc3ccc(F)cc32)CC1` (stereo not given), the activity score is 104%.

In the case of `c1ccc2c(C[n+]3csc4ccccc43)cccc2c1`, the activity score is -83.3% (active).

For `O=C1N=C(N2CCCC2)S/C1=C\c1cccc(Br)c1`, the activity score is -122% (active).

Turning to `Cc1ccc2nc(/C(C#N)=C\c3ccc(OC(=O)c4cccs4)cc3)[nH]c2c1`, the activity score was -283% (active).

`CC(C)C(=O)Nc1ccc2c(c1)oc1ccccc12`: the activity score was -225% (active).
